Source: PubChem BioAssay (NCATS)
Inconclusive results are not listed. Calls of active or inactive are those of the source. Unless noted, the call rests on the fitted dose curve; in most records, active means well fitted curve in the direction sought with a large enough effect; inconclusive means small, poorly fitted or top-dose-only effect, or another doubt; inactive means no such curve, though single readings can be large; an effect the other way counts as inactive or inconclusive.

Experiments:
[1] = target: Protein phosphatase 1D (Homo sapiens) (UniProt O15297); test: RapidFire Mass Spectrometry qHTS Assay for Modulators of WT P53-Induced Phosphatase 1 (WIP1) (AID 1347424);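 further: amount of dephosphorylated VEPPL-S-QETFS peptide product formed by WIP1; series mostly up to about 63 µM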
Method in brief: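 WIP1 (10 nM final) was preincubated 1 h at room temperature with compounds in Tris-HCl pH 7.5, 30 mM MgCl2, TCEP, EGTA, BSA; 2 uM VEPPL-pS-QETFS phosphopeptide was added for 5 min, quenched with formic acid, and dephosphorylated product quantified by RapidFire MS.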

[2] = target: Protein phosphatase 1D (Homo sapiens) (UniProt O15297); test: Rhodamine-PBP qHTS Assay for Modulators of WT P53-Induced Phosphatase 1 (WIP1) (AID 1347425)
Method in brief: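 5 nM WIP1 + 10 uM Rh-PBP, 50 mM Tris pH 7.5, 30 mM MgCl2, 1 mM TCEP, 0.1 mM EGTA, BSA; cpds pinned, 1 hr RT; + 10 uM phosphopeptide; fluorescence 1-min reads x 11 min; delta = f1 - f0.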

[3] = Primary qHTS for inhibitors of La Crosse Virus (LACV) - induced cell death in SH-SY5Y cells (AID 1508616);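 further: top concentration of the series differs between compounds; higher means more rescue of cells from virus-induced death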
Method in brief: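 Readout was luminescence from ATPLite 1step added after a 6-day LACV infection (0.01 MOI) of SH-SY5Y cells that had received pin-transferred compound 24 hr after seeding.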

[4] = target: Calcium and integrin-binding protein 1 (Homo sapiens) (UniProt Q99828); test: Primary qHTS for Identification of Calcium Integrin Binding Protein 1 (CIB1) Competitor (AID 1508620);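 further: GST tagged CIB1 binding a fluorescein labelled alphaIIb integrin peptide tracer; top concentration of the series differs between compounds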
Method in brief: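 Fluorescence polarization competition: CIB1-GST (1 uM final) preincubated with compound 15 min at room temperature, then FITC-labeled alphaIIb peptide (100 nM final) added for another 15 min. Polarization read at Ex 480/Em 540.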

[5] = Primary qHTS for small molecule stabilizers of the endoplasmic reticulum resident proteome: Secreted ER Calcium Modulated Protein (SERCaMP) assay (AID 1508630)
Method in brief: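 GLuc-SERCaMP-expressing SH-SY5Y cells, pretreated 16 h with compound, are challenged with thapsigargin to empty ER calcium stores; after 4 h, coelenterazine is added directly to the medium and luminescence is imaged.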

[6] = A High-Content qHTS Against Drug Library for the Identification of Small Molecules that Inhibit DYT1 Early Onset Primary Dystonia-Associated Cell Pathology (AID 1645839; calls by dose curve; further: series mostly up to about 46 µM)
Method in brief: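 Readout: %pathology, the punctate EGFP-TorsinA distribution from imaging, as the primary channel and cell count as the toxicity counterscreen. HEK293 Flp-In cells expressing delE TorsinA were induced with tetracycline and treated with compound for 48 h.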

[7] = target: Cytochrome P450 2D6 (Homo sapiens) (UniProt P10635); test: Cytochrome P450 family 2 subfamily D member 6 (CYP2D6) small molecule antagonists: luciferase biochemical (cell-free) qHTS assay (AID 1645840; active means well fitted curve in the direction sought with a large enough effect in the repeat runs; an effect the other way counts as inactive or inconclusive; further: nearly all actives have a fitted effect of over 55% in size; further: potency means the concentration at half of the fitted maximal effect)
Method in brief: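 P450-Glo luminescent screen: recombinant CYP2D6 enzyme–proluciferin substrate mix preincubated with compound 10 min at room temperature, then NADPH regeneration added for 1 h at room temperature. Detection reagent added for 20 min; luciferin light read as relative luminescence units.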

[8] = target: Cytochrome P450 2C9 (Homo sapiens) (UniProt P11712); test: Cytochrome P450 family 2 subfamily C member 9 (CYP2C9) small molecule antagonists: luciferase biochemical (cell-free) qHTS assay (AID 1645842; active means well fitted curve in the direction sought with a large enough effect in the repeat runs; an effect the other way counts as inactive or inconclusive; further: series mostly up to about 57 µM; nearly all actives have a fitted effect of over 55% in size)
Method in brief: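 Luminescence, after 20 min with luciferin detection reagent, reflected CYP2C9 turnover during a 1 h NADPH-driven reaction at 37C. Enzyme-substrate mix contained 0.4% bovine serum albumin and was preincubated with compound 10 min at room temperature.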

[9] = Counterscreen qHTS for small molecule stabilizers of the endoplasmic reticulum resident proteome: GLuc-NoTag assay (AID 1508627);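 further: SH-SY5Y cells given compound then 100 nM thapsigargin to empty ER calcium; series mostly up to about 76 µM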
Method in brief: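 SH-SY5Y cells stably expressing constitutively secreted GLuc (no SERCaMP tag) were pre-incubated 5 h, treated with compound for 19 h, then 100 nM thapsigargin for 4 h at 37C; medium GLuc read by coelenterazine luminescence.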

[10] = Confirmatory qHTS for small molecule stabilizers of the endoplasmic reticulum resident proteome: Secreted ER Calcium Modulated Protein (SERCaMP) assay (AID 1508628); further: potency means the concentration at half of the fitted maximal effect; nearly all actives have a fitted effect of over 40% in size
Method in brief: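 We seeded SH-SY5Y-GLuc-SERCaMP cells, added compounds (three concentrations in the primary run, eleven up to 76.6 uM in confirmation), incubated 16 h, depleted ER calcium with thapsigargin, and read luciferase 4 h later.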

[11] = target: Calcium and integrin-binding protein 1 (Homo sapiens) (UniProt Q99828); test: Validation qHTS for Identification of Calcium Integrin Binding protein 1 (CIB1) Competitor (AID 1508618)
Method in brief: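 Displacement of FITC-alphaIIb peptide (100 nM) from CIB1-GST (1 uM) is monitored by polarization in quantitative HTS format; buffer carries 5 mM CaCl2 and 125 mM NaCl at pH 7.4, incubations are at room temperature.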

[12] = target: Papain (Carica papaya) (UniProt P00784); test: Primary qHTS assay for inhibitors of the protease papain (AID 1645873);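 further: papain turnover of Z-FR-AMC read as the AMC fluorescence gain over 10 min; series mostly up to about 50 µM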

Measured: Potency

Sequence of Cytochrome P450 2D6 (Homo sapiens) (P10635 whole entry, looked up): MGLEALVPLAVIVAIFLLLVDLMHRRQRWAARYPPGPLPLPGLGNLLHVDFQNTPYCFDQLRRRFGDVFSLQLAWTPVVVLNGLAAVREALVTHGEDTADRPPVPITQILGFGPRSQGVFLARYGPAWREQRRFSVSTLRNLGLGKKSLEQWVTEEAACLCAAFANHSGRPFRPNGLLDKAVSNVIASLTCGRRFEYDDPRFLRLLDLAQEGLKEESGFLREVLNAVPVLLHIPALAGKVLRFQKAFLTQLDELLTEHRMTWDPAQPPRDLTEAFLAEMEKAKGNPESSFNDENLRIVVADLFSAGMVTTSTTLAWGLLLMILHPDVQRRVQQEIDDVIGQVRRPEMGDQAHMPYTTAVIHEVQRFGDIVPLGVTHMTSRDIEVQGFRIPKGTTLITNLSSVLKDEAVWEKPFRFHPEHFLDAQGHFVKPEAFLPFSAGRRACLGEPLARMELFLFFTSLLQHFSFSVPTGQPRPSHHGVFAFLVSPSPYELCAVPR
Sequence of Protein phosphatase 1D (Homo sapiens) (O15297 whole entry, looked up): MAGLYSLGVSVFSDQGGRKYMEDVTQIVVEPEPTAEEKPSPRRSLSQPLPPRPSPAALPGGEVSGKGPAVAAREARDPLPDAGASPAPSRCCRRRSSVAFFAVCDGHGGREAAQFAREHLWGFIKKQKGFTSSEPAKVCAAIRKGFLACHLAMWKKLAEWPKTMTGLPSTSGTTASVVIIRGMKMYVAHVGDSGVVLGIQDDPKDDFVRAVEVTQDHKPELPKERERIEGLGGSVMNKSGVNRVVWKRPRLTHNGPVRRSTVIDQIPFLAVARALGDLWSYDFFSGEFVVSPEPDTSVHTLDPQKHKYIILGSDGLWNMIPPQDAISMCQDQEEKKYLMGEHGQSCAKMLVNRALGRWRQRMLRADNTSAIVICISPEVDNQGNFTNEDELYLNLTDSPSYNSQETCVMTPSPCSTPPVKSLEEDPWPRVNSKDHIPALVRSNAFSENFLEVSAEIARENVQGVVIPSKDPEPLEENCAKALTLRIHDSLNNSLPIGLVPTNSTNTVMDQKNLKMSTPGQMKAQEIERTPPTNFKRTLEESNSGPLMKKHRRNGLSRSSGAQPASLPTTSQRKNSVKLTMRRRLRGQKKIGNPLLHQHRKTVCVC
Sequence of Calcium and integrin-binding protein 1 (Homo sapiens) (Q99828 whole entry, looked up): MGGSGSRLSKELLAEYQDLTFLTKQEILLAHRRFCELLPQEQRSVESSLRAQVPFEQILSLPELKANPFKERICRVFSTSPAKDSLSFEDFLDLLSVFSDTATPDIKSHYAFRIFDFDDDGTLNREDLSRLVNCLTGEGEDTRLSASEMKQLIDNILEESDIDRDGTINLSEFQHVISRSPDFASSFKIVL
Sequence of Cytochrome P450 2C9 (Homo sapiens) (P11712 whole entry, looked up): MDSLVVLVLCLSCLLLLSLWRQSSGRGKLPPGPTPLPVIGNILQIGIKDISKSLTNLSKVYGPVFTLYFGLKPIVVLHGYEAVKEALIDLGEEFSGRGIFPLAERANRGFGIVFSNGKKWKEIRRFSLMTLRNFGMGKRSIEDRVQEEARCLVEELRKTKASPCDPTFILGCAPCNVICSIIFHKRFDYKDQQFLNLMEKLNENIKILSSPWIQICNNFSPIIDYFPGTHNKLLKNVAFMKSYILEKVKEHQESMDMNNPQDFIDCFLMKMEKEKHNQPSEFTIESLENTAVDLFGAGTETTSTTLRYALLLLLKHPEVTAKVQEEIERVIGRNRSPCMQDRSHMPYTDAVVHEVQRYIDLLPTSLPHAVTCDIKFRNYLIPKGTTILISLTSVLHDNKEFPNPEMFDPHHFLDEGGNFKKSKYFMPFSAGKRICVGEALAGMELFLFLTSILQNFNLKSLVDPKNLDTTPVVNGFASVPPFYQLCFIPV
Sequence of Papain (Carica papaya) (P00784 whole entry, looked up): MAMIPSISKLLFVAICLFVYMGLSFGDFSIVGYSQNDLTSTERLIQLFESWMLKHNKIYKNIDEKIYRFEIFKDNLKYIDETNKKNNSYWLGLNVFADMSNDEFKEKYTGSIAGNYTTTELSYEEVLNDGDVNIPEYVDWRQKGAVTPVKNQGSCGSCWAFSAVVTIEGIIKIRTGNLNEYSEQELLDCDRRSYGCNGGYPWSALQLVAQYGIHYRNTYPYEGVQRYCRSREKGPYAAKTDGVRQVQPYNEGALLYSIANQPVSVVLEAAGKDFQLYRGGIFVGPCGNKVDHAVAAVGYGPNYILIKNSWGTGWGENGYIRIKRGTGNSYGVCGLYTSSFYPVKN

COc1nc(N)nc2c1ncn2[C@@H]1O[C@H](CO)[C@@H](O)[C@@H]1O
not listed: [9] | [10] | [11] | [12]
inactive: all other assays above

CN(C)CCc1c[nH]c2ccc(C[C@H]3COC(=O)N3)cc12
inactive: [1] | [2] | [3] | [4] | [6] | [7] | [8]

Cc1ccnc2c1NC(=O)c1cccnc1N2C1CC1
inactive: [1] | [3] | [4] | [5] | [6] | [7] | [8]

CN1CCCC(n2nc(Cc3ccc(Cl)cc3)c3ccccc3c2=O)CC1 (stereo unspecified)
active: [10] 20 µM | [7] 0.617 µM
inactive: [1] | [3] | [4] | [9] | [5] | [8]

N[C@@H](Cc1ccc(O)c(O)c1)C(=O)O
inactive: [3] | [11] | [4] | [5] | [12]

NC1(c2ccc(-c3nc4ccn5c(=O)[nH]nc5c4cc3-c3ccccc3)cc2)CCC1
inactive: [1] | [2] | [3] | [4] | [5] | [8]
